Data published in PubChem BioAssay (NCI).
Compounds without any hit were thinned out: in the full panel of roughly 83,000, 20% have a hit.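 Activity criterion: percent growth below 10, measured after cells in 96-well plates were exposed to a single compound concentration for 48 hours.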 Unmarked numbers belong to inactive results. Activity calls are given as the source filed them.

System: MDA-MB-468 breast
Assay: NCI-60 one-dose screen, 48 h (100 = growth as untreated, 0 = no growth, -100 = all killed)
Conditions: 10 µM unless noted

| Compound | growth |
| --- | --- |
| COc1cc2c3c(n(CCCNC4CCCCC4)c(=O)c2cc1OC)-c1cc2c(cc1C3=O)OCO2 | 78.8% |
| CCOC(=O)c1sc(-c2ccc(OS(=O)(=O)c3ccccc3[N+](=O)[O-])c(C=O)c2)nc1C | 55.4% |
| O=S(=O)(NCCNc1nccc(-c2c(-c3cccc(O)c3)nc3occn23)n1)c1ccc(C(F)(F)F)cc1 | 89% |
| CC(C)=CCC[C@H](C)c1ccc(C)c2c1OCN(CCO)C2 | 82.5% |
| Cc1oc2c(Cc3ccc(NC(=O)c4ccc(Cl)cc4)cc3)ncnc2c1C(=O)NO | 92.1% |
| COc1ccc(Cn2cc(C(=O)Nc3cccnc3Nc3ccccc3)nn2)cc1 | 92.9% |
| COc1ccc(-c2nn(-c3ccccc3)cc2/C=C/C(=O)OCc2cn(-c3ccc(F)c(Cl)c3)nn2)cc1 | 72.2% |
| Nc1nc(N)c2c(n1)NC(c1ccc(Cl)cc1)C1CCc3ccccc3C1=N2 (stereo not drawn) | 18.6% |
| Oc1ccccc1/C=N\NC(=S)Nc1ccc(F)cc1 | 2.61% (active) |
| C/C=C/C1=CN2C(=O)c3cc(OC4OC(C)C(NC)C(C)(O)C4O)c(C)cc3N=C[C@@H]2C1 (stereo partly drawn) | -52.9% (active) |
| O=c1[nH]ccc2c(S(=O)(=O)N3CCCNCC3)cccc12 | 15.9% |
| CCOC(=O)C1=C(C(=O)OCC)N(c2cc(OC)c(OC)c(OC)c2)C(N)=C(C#N)C1c1cc(=O)[nH]c2ccccc12 (stereo not drawn) | 92% |
| COc1nc2c(cc1S(=O)(=O)c1ccccc1)CCc1c-2cnn1-c1ccccc1 | 45.3% |
